Values joined by “and” are separate entries in the source; they are usually repeats but may differ in a detail not shown here. Equal values may be shown once. The campaign covered roughly 290,000 compounds. About 27,000 (9.3%) were called active. Shown is part of a subset that was picked to be rich in actives. Values without a mark were called inactive. Cut-off read from the data, not from the text of the source: active = inhibition mostly above about 28% (no sharp cut-off); inactive = mostly below about 43%.

This test is described as follows: A qHTS for Small Molecule Inhibitors of Shiga Toxin. Note: 0% is about no effect. Conditions: Vero cells, Shiga toxin protein synthesis inhibition reporter; at 38.7 µM, hits give high values. On the technique in general: qHTS replaces the single test concentration by a dilution series.
`S=c1[nH]nc(-c2cc(-c3ccccc3)n[nH]2)n1/N=C/c1c2ccccc2cc2ccccc12`: the inhibition is -4.79%.

Turning to `COc1cccc(OC)c1OCCN1CCN(C(=O)c2ccco2)CC1`, the inhibition is -15.7%. The value for `Cc1ccc(NC(=S)NCCc2ccc(Cl)cc2)c(C)c1` was 13.6%. On to `CC/C(C)=N/Nc1nc2sc3c(c2c(=O)[nH]1)CC(C)(C)OC3`, for which the inhibition was 42.5% (active). For `COc1ccccc1N1CCN(C(=O)c2cc(=O)c3cc(C)ccc3o2)CC1`, the inhibition was 19.1%.

For `Cc1cc(C)n2nc(CNS(=O)(=O)c3c(F)c(F)c(F)c(F)c3F)nc2n1`, the inhibition is 9.24%. For `Cc1ccc(C(=O)N2CC(=O)Nc3ccc(F)cc3C2c2ccc(F)cc2)cc1` (centres undefined), the inhibition is 2.9%. For the compound `O=C(Cn1ncc2c3ccccc3n(Cc3ccccc3)c2c1=O)NCCCN1CCOCC1`, the inhibition is 10.5%. To `CC1CCN(C(=O)CCc2nnc3ccc(NCc4ccco4)nn23)CC1` belongs 12.6%. To `CCC1OC(c2ccc([N+](=O)[O-])cc2)=Nc2ccccc21` (centres undefined) belongs 6.08%; to `COc1ccccc1-c1nnc(SCC(=O)Nc2cc(C)on2)o1`, 18.4%. `CC(C)[C@@H](C(=O)O)N(Cc1cccc(CN([C@H](C(=O)O)C(C)C)S(C)(=O)=O)c1)S(C)(=O)=O`: the inhibition was -4.11%.

Turning to `Cc1nccn1CCCNC(=O)CC1C(=O)NCCN1Cc1ccc(Cl)c(F)c1` (centres undefined), the inhibition was -1.1%. With `COc1ccc(NC(=O)NNC(=O)COc2cc(C)c(Cl)c(C)c2)c(OC)c1`, the inhibition is -7.12%. As to `Nc1cc(N2CCCCCC2)c2nonc2c1[N+](=O)[O-]`, the inhibition is -13.9%. The value for `O=C(c1ccco1)N1CCN(Cc2cccc(C(F)(F)F)c2)CC1` was -13.9%; that for `CCCCC(=O)Nc1ccccc1N1CCN(c2ccc(F)cc2)CC1` was -8.03%; that for `O=C(c1cc(-c2cccc(O)c2)on1)N1CCc2ccccc2C1` was 35.6% (active). On to `O=S1(=O)N=C(N(CCO)/N=C/c2ccccc2F)c2ccccc21`, for which the inhibition was -5.12%.

`O=C(Oc1ccc(-c2nc(-c3ccccn3)no2)cc1)c1ccccc1`: the inhibition was 33% (active). For the compound `OC(c1ccc(Cl)cc1)C(CN1CCOCC1)c1ccccc1` (centres undefined), the inhibition was 2.21%. For the compound `Cc1[nH]n(-c2ccccc2)c(=O)c1/C=N/NC(=O)c1ccoc1C`, the inhibition was 125% (active). Consider `CCN(CC)CCCNC(=O)c1cn(C)c2ccc(S(=O)(=O)N(C)C3CCCCC3)cc2c1=O`, for which the inhibition is -11.8%. For `CCOc1ccc2[nH]c3nc(SCC(=O)NC4CCCC4)nnc3c2c1`, the inhibition is -5.52%. `Cc1c(C(=O)N(C)CCc2cnn(C)c2)oc2c(F)cccc12`: the inhibition was 2.81%. With `COc1ccc(CNC(=O)c2c[nH]c3c(OC)cc(OC)cc3c2=O)cc1`, the inhibition was -11.7%. Consider `CCOCCCNC(=O)c1cn(CC(C)C)c(=O)c2c1c1ccccc1n2C`, for which the inhibition is -4%. In the case of `Cc1nc2ccc(NC(=S)N3CCC(C)CC3)cc2nc1C`, the inhibition was 33.9% (active).

For `O=S(=O)(c1ccc(Cl)cc1)c1nc(-c2ccco2)oc1N1CCCCC1`, the inhibition is -0.989%. Regarding `COc1ccc(/C(C)=N/N2CCOCC2)c(O)c1`, the inhibition is 47.1% (active). Turning to `O=C(c1c(F)cccc1Cl)N1CCN(S(=O)(=O)c2ccc3c(c2)OCCCO3)CC1`, the inhibition is -6.3%. `Cc1ccc(CSc2nnc(-c3cnccn3)n2C)cc1`: the inhibition was 36.7%. As for `COc1ccc(C(=O)OCC(=O)NCCCc2ccccc2)cc1OC`, the inhibition is -3.51%. `O=C1CSc2ccc(S(=O)(=O)NCc3ccccc3)cc2N1`: the inhibition is -7.81%. In the case of `COc1ccc(OC)c(Nc2nc(-c3ccc(O)c(O)c3)cs2)c1`, the inhibition is 7.27%. For `O=C(CNC(=O)c1cc2c(s1)CCC2)Nc1ccccc1Br`, the inhibition was 61.2% (active). For the compound `O=C(NCC1CCCO1)c1ccccc1-c1nc(-c2ccccc2Cl)no1` (centres undefined), the inhibition is 43.2% (active).

As to `O=C(CSc1nc2ccccc2o1)N/N=C/c1ccccc1C(=O)O`, the inhibition was 41.2%.

Consider `Cc1c(C)c2c(OCC(=O)NCCCO)cc3c(c2oc1=O)CCC(C)(C)O3`, for which the inhibition is -7.03%. In the case of `C=CCOc1ccccc1NC(=O)CN1C(=O)CNC1=O`, the inhibition was -4.23%. Take `COc1cc(NC(=O)c2ccc3c(c2)OCO3)ccc1NC(=O)c1cccs1`: the inhibition is 55.9% (active).

For `COC(=O)c1ccc2ccccc2c1OC1OC(CO)C(O)C(O)C1NC(C)=O` (centres undefined), the inhibition was -11.3%. `Cc1ccc(CSc2nsc(C)c2C#N)cc1`: the inhibition is 31.1% (active).

On to `Cc1sc2ncn(CC(=O)NCCN(C)C)c(=O)c2c1S(=O)(=O)N1CCC(C)CC1`, for which the inhibition was 106% (active). On to `C=C1CCN(C(CC(C)C)C(=O)NCc2cc(OC)c(OC)c(OC)c2)S(=O)(=O)c2ccccc21` (centres undefined), for which the inhibition is -0.34%. For the compound `CC(=O)NCCC(=O)Nc1nc(C)c(Cc2ccc3c(c2)OCO3)s1`, the inhibition is 13.3%. With `COc1ccc(C(=O)N2CCCCC2C(=O)Nc2ccc(-n3nc(C)cc3C)cc2)o1` (centres undefined), the inhibition is -7.96%. For `CCc1nnc(NS(=O)(=O)c2ccc(NC(=S)NC(=O)c3cccs3)cc2)s1`, the inhibition was -15.7%. Consider `Cc1ccc(NC(=O)[C@H](Cc2ccccc2)NC(=O)C2CCNCC2)cc1`, for which the inhibition was -0.595%. The value for `COCCNC(=O)CSc1nc2sccc2c(=O)n1-c1ccccc1` was -4.95%. Regarding `O=C(Cn1nnc(-c2ccccc2)n1)NCc1ccccc1`, the inhibition is -10.9%. Consider `Cc1onc(-c2ccccc2Cl)c1C(=O)OCC(=O)c1ccccc1`, for which the inhibition was 71.6% (active). On to `O=C(CNc1cccc(S(=O)(=O)N2CCCCC2)c1)Nc1ccccc1F`, for which the inhibition is -9.02%. `Cc1cc(=O)oc2c3c(cc(OCC(=O)N[C@H](C(=O)O)c4ccccc4)c12)OC(C)(C)CC3`: the inhibition is 9.9%. For the compound `C/C(=N\Nc1ccc(S(N)(=O)=O)cc1[N+](=O)[O-])c1cccs1`, the inhibition is 2.64%. For the compound `CCC1(CC)Cc2ccccc2-c2nc(CCl)[nH]c(=O)c21`, the inhibition is -4.46%. Regarding `Cc1[nH]c(C)c(S(=O)(=O)N2CCN(c3cccc(C(F)(F)F)c3)CC2)c1C(=O)N1CCCCC1`, the inhibition was -4.18%.

In the case of `CCN(CC)S(=O)(=O)c1ccc(N2CCOCC2)c(NC(=O)C2COc3ccccc3O2)c1` (centres undefined), the inhibition is 4.87%. In the case of `CCN1C(=NCCc2cccnc2)N[C@@H](c2ccccc2)C(C(=O)OC)=C1C`, the inhibition was -1.87% and -4.64%.

As a reminder, the inhibition is the relative decrease from the control value, in per cent.

Values taken from PubChem BioAssay AID2315 (National Center for Advancing Translational Sciences (NCATS), 2010).
